{"source": "the supplement of paper PMC10849652", "note": "Of roughly 7,900 targets only a part is listed; those with a hit were picked by preference. About 0.6% of all pairs of compound and target were hits."}
{"compound": "C1=CC2=C(C=CC(=C2)/C=C\\3/C(=O)NC(=NCC4=CC=CS4)S3)N=C1", "experiment": "log2 fold change, soluble protein after heating vs DMSO (PISA); higher = thermal stabilisation; K562 cells, 10 uM, 30 min; active = over 0.2 and 3.5 SD of the protein, either way, in both replicates (recomputed)", "in_short": "(§1)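 Thermal stability values are relative to control samples and come from duplicates. They are expressed as log2 fold changes. For measurement, K562 cells (2×10^6 cells/mL) received 10 μM compound for 30 min, and aliquots were heated for 3 min over 48°C-58°C, pooled, and extracted at 4°C in PBS with 0.5% NP-40. Soluble protein, the supernatant after 21,000xg for 90 min, was quantified by TMTpro 16plex LC-MS/MS with equalised channel sums.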"}
{"target": "PLIN2 (UniProt Q99541)", "log2 fold change": "0.023 (inactive)"}
{"target": "PCGF2 (UniProt P35227)", "sequence (P35227 whole entry, looked up)": "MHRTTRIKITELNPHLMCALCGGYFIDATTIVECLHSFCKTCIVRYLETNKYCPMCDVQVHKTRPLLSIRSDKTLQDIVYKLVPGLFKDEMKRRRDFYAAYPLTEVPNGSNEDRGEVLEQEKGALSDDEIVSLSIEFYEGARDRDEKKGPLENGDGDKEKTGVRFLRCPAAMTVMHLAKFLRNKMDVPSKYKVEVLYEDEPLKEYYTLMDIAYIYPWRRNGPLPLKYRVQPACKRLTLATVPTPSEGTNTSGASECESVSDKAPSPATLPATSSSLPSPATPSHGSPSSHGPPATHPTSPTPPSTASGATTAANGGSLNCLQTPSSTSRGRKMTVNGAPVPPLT", "log2 fold change": "0.177 (inactive)"}
{"target": "PRKAR1B (UniProt P31321)", "sequence (P31321 whole entry, looked up)": "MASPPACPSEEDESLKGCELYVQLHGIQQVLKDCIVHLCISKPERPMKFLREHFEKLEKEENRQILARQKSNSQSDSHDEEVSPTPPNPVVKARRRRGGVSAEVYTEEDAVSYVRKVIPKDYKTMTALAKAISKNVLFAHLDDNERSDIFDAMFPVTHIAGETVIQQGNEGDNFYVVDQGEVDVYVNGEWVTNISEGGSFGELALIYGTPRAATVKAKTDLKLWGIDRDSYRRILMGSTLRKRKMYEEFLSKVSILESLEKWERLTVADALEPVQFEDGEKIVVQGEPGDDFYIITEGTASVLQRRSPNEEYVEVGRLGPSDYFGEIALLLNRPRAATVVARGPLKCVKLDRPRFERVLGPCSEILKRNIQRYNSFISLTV", "log2 fold change": "0.205 (inactive)"}
{"target": "PSMB6 (UniProt P28072)", "log2 fold change": "-0.068 (inactive)"}
{"target": "PGGHG (UniProt Q32M88)", "sequence (Q32M88 whole entry, looked up)": "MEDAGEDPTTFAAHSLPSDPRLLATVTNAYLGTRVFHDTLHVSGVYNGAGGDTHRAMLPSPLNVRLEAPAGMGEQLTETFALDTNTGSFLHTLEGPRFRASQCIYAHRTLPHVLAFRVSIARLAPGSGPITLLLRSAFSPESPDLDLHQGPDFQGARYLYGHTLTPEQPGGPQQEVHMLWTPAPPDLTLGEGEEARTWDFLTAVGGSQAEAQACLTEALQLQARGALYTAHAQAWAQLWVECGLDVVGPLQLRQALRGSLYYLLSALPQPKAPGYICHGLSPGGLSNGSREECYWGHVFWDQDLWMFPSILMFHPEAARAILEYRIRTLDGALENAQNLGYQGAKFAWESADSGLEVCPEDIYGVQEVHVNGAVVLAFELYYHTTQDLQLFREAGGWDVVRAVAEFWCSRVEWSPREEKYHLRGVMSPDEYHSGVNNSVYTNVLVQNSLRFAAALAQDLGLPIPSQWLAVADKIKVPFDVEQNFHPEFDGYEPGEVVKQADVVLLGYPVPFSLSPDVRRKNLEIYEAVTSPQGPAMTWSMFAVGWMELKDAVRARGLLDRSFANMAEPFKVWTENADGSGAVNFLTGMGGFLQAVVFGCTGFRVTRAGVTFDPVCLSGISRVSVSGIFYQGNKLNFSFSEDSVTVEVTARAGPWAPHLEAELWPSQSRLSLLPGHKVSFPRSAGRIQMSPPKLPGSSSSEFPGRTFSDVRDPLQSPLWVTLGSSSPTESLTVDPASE", "log2 fold change": "-0.44 (active)"}
{"target": "PTGFRN (UniProt Q9P2B2)", "log2 fold change": "-0.034 (inactive)"}
{"target": "PLCL1 (UniProt Q15111)", "log2 fold change": "-0.042 (inactive)"}
{"target": "PURA (UniProt Q00577)", "log2 fold change": "-0.156 (inactive)"}
{"target": "PPT1 (UniProt P50897)", "sequence (P50897 whole entry, looked up)": "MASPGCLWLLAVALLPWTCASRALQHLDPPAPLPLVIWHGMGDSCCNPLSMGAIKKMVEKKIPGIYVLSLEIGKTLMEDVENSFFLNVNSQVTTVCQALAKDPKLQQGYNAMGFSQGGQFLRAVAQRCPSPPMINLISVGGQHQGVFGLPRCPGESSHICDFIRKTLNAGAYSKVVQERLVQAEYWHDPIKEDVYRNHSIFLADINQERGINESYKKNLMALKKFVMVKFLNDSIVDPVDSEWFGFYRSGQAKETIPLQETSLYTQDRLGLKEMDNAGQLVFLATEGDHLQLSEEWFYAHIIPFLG", "log2 fold change": "0.04 (inactive)"}
{"target": "PKN2 (UniProt Q16513)", "log2 fold change": "0.076 (inactive)"}
{"target": "PTPMT1 (UniProt Q8WUK0)", "sequence (Q8WUK0 whole entry, looked up)": "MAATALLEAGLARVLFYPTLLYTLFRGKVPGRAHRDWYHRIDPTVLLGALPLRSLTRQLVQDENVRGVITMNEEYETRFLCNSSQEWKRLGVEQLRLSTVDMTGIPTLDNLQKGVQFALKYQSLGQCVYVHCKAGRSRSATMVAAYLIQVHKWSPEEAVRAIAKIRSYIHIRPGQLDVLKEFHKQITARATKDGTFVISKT", "log2 fold change": "0.009 (inactive)"}
{"target": "PTMA (UniProt P06454)", "sequence (P06454 whole entry, looked up)": "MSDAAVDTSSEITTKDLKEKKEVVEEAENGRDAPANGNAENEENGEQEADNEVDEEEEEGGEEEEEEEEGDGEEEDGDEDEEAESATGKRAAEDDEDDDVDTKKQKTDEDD", "log2 fold change": "-0.136 (inactive)"}
{"target": "POGLUT1 (UniProt Q8NBL1)", "sequence (Q8NBL1 whole entry, looked up)": "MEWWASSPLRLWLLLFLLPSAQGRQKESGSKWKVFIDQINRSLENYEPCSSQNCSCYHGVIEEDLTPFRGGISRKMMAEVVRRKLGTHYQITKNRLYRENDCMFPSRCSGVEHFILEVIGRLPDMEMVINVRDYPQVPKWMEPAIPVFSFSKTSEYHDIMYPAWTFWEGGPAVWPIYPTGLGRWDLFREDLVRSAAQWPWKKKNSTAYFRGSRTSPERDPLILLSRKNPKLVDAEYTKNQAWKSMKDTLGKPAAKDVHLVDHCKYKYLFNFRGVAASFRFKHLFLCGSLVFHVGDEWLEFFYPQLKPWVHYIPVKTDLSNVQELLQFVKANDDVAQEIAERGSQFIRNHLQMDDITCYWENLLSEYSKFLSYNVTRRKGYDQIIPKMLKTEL", "log2 fold change": "0.055 (inactive)"}
{"target": "POLR2C (UniProt P19387)", "log2 fold change": "-0.038 (inactive)"}
{"target": "PRPF38B (UniProt Q5VTL8)", "log2 fold change": "-0.184 (inactive)"}
{"target": "PSMA3 (UniProt P25788)", "log2 fold change": "-0.073 (inactive)"}
{"target": "PJA2 (UniProt O43164)", "sequence (O43164 whole entry, looked up)": "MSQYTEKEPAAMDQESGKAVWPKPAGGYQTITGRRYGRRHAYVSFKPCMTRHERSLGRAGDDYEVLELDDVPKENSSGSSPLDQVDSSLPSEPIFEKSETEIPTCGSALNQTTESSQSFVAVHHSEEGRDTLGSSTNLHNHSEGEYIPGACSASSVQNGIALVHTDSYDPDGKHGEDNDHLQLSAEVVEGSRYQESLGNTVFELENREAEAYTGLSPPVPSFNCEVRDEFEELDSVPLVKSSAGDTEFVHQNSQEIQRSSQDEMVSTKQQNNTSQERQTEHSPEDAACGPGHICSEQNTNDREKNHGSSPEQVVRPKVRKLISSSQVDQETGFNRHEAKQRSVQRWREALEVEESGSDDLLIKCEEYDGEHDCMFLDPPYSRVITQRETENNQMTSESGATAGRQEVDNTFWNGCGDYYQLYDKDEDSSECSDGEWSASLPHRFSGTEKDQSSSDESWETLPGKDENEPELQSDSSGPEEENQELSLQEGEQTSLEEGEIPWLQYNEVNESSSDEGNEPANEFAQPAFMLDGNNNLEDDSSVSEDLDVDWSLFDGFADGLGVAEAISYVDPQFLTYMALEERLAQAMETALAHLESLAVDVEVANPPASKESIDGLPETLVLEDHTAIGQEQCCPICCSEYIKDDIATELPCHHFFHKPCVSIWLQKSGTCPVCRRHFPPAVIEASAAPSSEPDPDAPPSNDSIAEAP", "log2 fold change": "0.003 (inactive)"}
{"target": "PTP4A2 (UniProt Q12974)", "log2 fold change": "0.018 (inactive)"}
{"target": "PCYT1B (UniProt Q9Y5K3)", "sequence (Q9Y5K3 whole entry, looked up)": "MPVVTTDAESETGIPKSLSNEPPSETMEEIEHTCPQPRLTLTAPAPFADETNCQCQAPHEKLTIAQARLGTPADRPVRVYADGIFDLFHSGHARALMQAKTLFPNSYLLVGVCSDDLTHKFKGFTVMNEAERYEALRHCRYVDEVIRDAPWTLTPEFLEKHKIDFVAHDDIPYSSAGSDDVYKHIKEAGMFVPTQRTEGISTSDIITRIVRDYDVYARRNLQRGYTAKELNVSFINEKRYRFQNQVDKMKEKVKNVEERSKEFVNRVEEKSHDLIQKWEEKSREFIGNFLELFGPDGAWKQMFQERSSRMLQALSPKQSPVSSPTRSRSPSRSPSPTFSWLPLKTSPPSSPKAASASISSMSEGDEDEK", "log2 fold change": "0.078 (inactive)"}
{"target": "PPP1R14A (UniProt Q96A00)", "sequence (Q96A00 whole entry, looked up)": "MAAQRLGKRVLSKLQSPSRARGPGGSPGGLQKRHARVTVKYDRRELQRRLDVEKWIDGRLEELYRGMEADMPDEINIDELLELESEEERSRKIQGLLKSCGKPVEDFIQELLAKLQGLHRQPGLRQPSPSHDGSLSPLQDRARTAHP", "log2 fold change": "-0.036 (inactive)"}
{"target": "PIK3CB (UniProt P42338)", "log2 fold change": "0.081 (inactive)"}
{"target": "POLD3 (UniProt Q15054)", "log2 fold change": "0.048 (inactive)"}
{"target": "PSMD11 (UniProt O00231)", "log2 fold change": "-0.035 (inactive)"}
{"target": "PMM1 (UniProt Q92871)", "log2 fold change": "0.1 (inactive)"}
{"target": "PIP4P2 (UniProt Q8N4L2)", "sequence (Q8N4L2 whole entry, looked up)": "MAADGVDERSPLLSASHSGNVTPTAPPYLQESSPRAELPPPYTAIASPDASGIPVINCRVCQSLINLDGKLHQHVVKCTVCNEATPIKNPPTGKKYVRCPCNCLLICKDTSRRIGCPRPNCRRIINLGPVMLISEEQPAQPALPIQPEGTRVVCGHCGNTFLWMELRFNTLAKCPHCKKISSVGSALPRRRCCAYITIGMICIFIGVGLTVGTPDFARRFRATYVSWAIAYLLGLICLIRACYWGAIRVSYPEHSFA", "log2 fold change": "0.009 (inactive)"}
{"target": "PIGT (UniProt Q969N2)", "log2 fold change": "0.009 (inactive)"}
{"target": "POLR2I (UniProt P36954)", "log2 fold change": "-0.073 (inactive)"}
{"target": "PPP6R1 (UniProt Q9UPN7)", "sequence (Q9UPN7 whole entry, looked up)": "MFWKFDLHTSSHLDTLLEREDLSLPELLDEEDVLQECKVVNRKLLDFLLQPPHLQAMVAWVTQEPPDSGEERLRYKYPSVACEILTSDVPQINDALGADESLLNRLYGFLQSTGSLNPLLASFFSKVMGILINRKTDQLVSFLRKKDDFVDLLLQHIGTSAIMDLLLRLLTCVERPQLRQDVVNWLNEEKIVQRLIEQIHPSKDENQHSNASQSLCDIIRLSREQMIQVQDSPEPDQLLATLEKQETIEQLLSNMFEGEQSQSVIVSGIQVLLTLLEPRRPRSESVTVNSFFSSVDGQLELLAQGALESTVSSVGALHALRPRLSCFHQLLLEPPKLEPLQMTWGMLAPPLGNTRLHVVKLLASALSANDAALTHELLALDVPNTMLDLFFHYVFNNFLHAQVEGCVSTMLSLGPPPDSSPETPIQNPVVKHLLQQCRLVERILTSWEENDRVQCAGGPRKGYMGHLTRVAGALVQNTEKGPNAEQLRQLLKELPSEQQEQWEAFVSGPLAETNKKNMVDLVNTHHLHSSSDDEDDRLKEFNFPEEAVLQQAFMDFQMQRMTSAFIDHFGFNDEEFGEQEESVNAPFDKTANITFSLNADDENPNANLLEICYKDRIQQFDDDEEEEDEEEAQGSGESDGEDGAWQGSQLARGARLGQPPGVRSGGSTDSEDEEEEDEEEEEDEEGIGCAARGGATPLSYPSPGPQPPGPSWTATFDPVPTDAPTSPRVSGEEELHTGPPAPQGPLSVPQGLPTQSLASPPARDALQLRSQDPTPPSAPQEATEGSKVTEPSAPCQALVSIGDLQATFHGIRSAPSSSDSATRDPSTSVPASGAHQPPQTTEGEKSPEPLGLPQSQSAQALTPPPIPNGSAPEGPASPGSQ", "log2 fold change": "0.025 (inactive)"}
{"target": "PRKCQ (UniProt Q04759)", "log2 fold change": "0.093 (inactive)"}
{"target": "POLR1A (UniProt O95602)", "log2 fold change": "0.04 (inactive)"}
{"target": "PRPSAP2 (UniProt O60256)", "log2 fold change": "-0.06 (inactive)"}
{"target": "PSME4 (UniProt Q14997)", "log2 fold change": "0.055 (inactive)"}
{"target": "PPM1G (UniProt O15355)", "log2 fold change": "0.024 (inactive)"}
{"target": "PRKAR2B (UniProt P31323)", "log2 fold change": "-0.004 (inactive)"}
{"target": "PKN1 isoform 2 (UniProt Q16512)", "log2 fold change": "0.059 (inactive)"}
{"target": "PRCP (UniProt P42785)", "log2 fold change": "-0.052 (inactive)"}
{"compound": "C1=CC2=NC=CN=C2C=C1/C=C/3\\C(=O)NC(=O)S3", "experiment": "log2 fold change, soluble protein after heating vs DMSO (PISA); higher = thermal stabilisation; K562 cells, 10 uM, 30 min; active = over 0.2 and 3.5 SD of the protein, either way, in both replicates (recomputed)", "in_short": "as §1"}
{"target": "PLIN2 (UniProt Q99541)", "log2 fold change": "0.101 (inactive)"}
{"target": "PCGF2 (UniProt P35227)", "log2 fold change": "-0.023 (inactive)"}
{"target": "PRKAR1B (UniProt P31321)", "log2 fold change": "0.282 (inactive)"}
{"target": "PSMB6 (UniProt P28072)", "log2 fold change": "-0.006 (inactive)"}
{"target": "PGGHG (UniProt Q32M88)", "log2 fold change": "0.048 (inactive)"}
{"target": "PTGFRN (UniProt Q9P2B2)", "log2 fold change": "0.01 (inactive)"}
{"target": "PLCL1 (UniProt Q15111)", "log2 fold change": "0.007 (inactive)"}
{"target": "PURA (UniProt Q00577)", "log2 fold change": "0.013 (inactive)"}
{"target": "PPT1 (UniProt P50897)", "log2 fold change": "0.007 (inactive)"}
{"target": "PKN2 (UniProt Q16513)", "log2 fold change": "-0.075 (inactive)"}
{"target": "PTPMT1 (UniProt Q8WUK0)", "log2 fold change": "0.015 (inactive)"}
{"target": "PTMA (UniProt P06454)", "log2 fold change": "0.006 (inactive)"}
{"target": "POGLUT1 (UniProt Q8NBL1)", "log2 fold change": "0.026 (inactive)"}
{"target": "POLR2C (UniProt P19387)", "log2 fold change": "-0.053 (inactive)"}
{"target": "PRPF38B (UniProt Q5VTL8)", "log2 fold change": "-0.085 (inactive)"}
{"target": "PSMA3 (UniProt P25788)", "log2 fold change": "-0.025 (inactive)"}
{"target": "PJA2 (UniProt O43164)", "log2 fold change": "0.071 (inactive)"}
{"target": "PTP4A2 (UniProt Q12974)", "log2 fold change": "-0.051 (inactive)"}
{"target": "PCYT1B (UniProt Q9Y5K3)", "log2 fold change": "0.079 (inactive)"}
{"target": "PPP1R14A (UniProt Q96A00)", "log2 fold change": "-0.001 (inactive)"}
{"target": "PIK3CB (UniProt P42338)", "log2 fold change": "0.09 (inactive)"}
{"target": "POLD3 (UniProt Q15054)", "log2 fold change": "0.038 (inactive)"}
{"target": "PSMD11 (UniProt O00231)", "log2 fold change": "-0.035 (inactive)"}
{"target": "PMM1 (UniProt Q92871)", "log2 fold change": "0.002 (inactive)"}
{"target": "PIP4P2 (UniProt Q8N4L2)", "log2 fold change": "0.145 (inactive)"}
{"target": "PIGT (UniProt Q969N2)", "log2 fold change": "-0.001 (inactive)"}
{"target": "POLR2I (UniProt P36954)", "log2 fold change": "-0.117 (inactive)"}
{"target": "PPP6R1 (UniProt Q9UPN7)", "log2 fold change": "0.012 (inactive)"}
{"target": "PRKCQ (UniProt Q04759)", "log2 fold change": "0.012 (inactive)"}
{"target": "POLR1A (UniProt O95602)", "log2 fold change": "0.005 (inactive)"}
{"target": "PRPSAP2 (UniProt O60256)", "log2 fold change": "0.017 (inactive)"}
{"target": "PSME4 (UniProt Q14997)", "log2 fold change": "0.022 (inactive)"}
{"target": "PPM1G (UniProt O15355)", "log2 fold change": "0.035 (inactive)"}
{"target": "PRKAR2B (UniProt P31323)", "log2 fold change": "0.012 (inactive)"}
{"target": "PKN1 isoform 2 (UniProt Q16512)", "log2 fold change": "0 (inactive)"}
{"target": "PRCP (UniProt P42785)", "log2 fold change": "0.014 (inactive)"}
